These results are taken from PubChem BioAssay AID463173 (ICCB-Longwood Screening Facility, Harvard Medical School, 2010).

Screen size: about 52,000 compounds; about 4,300 (8.3%) were called active. This is one part of a sample in which actives are shown more often than they occur. Cut-off read from the data, not from the text of the source: active = survival mostly below about 52% (no sharp cut-off); inactive = mostly above about 56%.

For the test, the system named is DeltatarO mutant. The test is described as follows: S. aureus survival, RN4220 and DeltatarO strains – OD600, teichoic acid synthesis inhibitors, primary screen (AID 463173). To be noted: S. aureus RN4220 wild type/DeltatarO growth, OD600, 18 h, active compounds read low, screened at 18.75 µg/mL (by protocol).
Regarding `CCCCC(=O)Nc1ccc2nc(SCC(=O)N3CCOCC3)sc2c1`, the survival is 87% (inactive). As for `CCOc1ccccc1CNC(=O)c1nc(-c2ccc(Cl)cc2)n2c1CCCCC2`, the figure is 67% (inactive). Then `Cc1cccc(N2CCN(C(=O)Cc3c(C(=O)O)c(C)cn3C)CC2)c1C`, with 96% (inactive). Consider `CC(C)Oc1ccc(C(=O)N(Cc2ccc(N(C)C)cc2)Cc2ccco2)cc1`, for which the survival was 59% (inactive). On to `O=C(NC1CC(=O)N(c2ccccc2)C1)c1ccc(Br)o1` (stereo unspecified), for which the survival was 87% (inactive). As to `O=C(CN1C(=O)COc2ccc(S(=O)(=O)Nc3ccccc3)cc21)NCc1ccccc1Cl`, the survival was 102% (inactive). As to `CCOC(=O)c1c(NC(=O)c2cc(-c3ccccc3OC)on2)sc(C)c1C`, the survival was 61% (inactive). As for `O=C(CSc1nc2c([nH]c3ccccc32)c(=O)n1-c1cccc(Cl)c1)c1ccccc1`, the figure is 47% (active). Take `CCc1ccc(NC(=O)CCCn2nc(C)c3c(C)n(-c4ccccc4)nc3c2=O)cc1`: the survival was 81% (inactive). Regarding `COc1ccc(CN2CCN(Cc3cc(=O)oc4cc(C)ccc34)CC2)c(OC)c1OC`, the survival is 101% (inactive). As for `Cc1cccc(-n2ncc3c(N4CCCCCC4)ncnc32)c1`, the figure is 92% (inactive); as for `CC(=O)Nc1ccc(NC(=O)C(Cc2ccccc2)N2Cc3ccccc3C2=O)cc1` (stereo unspecified), 82% (inactive). Consider `Cc1cc(C(=O)c2cccs2)c(N)s1`, for which the survival is 33% (active). Regarding `COc1ccccc1NC(=O)c1sc2nc(-c3cc4ccccc4oc3=O)[nH]c(=O)c2c1C`, the survival is 106% (inactive). On to `O=C(Nc1ccc(F)c(Cl)c1)C1CCN(c2ncccn2)CC1`, for which the survival was 63% (inactive). With `COc1ccc(-c2cc(C(F)(F)F)nc(SCCC(=O)Nc3ccccc3F)n2)cc1`, the survival was 77% (inactive). Regarding `O=C1c2[nH]nc(-c3ccccc3O)c2C(c2cccc(O)c2)N1Cc1cccnc1` (stereo unspecified), the survival is 95% (inactive). Then `CCOc1ccc(CCNC(=O)CN2C(=O)c3cccnc3Oc3ccc(C)cc32)cc1OCC`, with 67% (inactive). `COc1cc(NS(=O)(=O)c2ccc3c(c2)CC(=O)N3)cc(OC)c1OC`: the survival is 74% (inactive). On to `Cc1cccc(CNC(=O)c2oc3c(c2C)-c2nn(Cc4cccc(Cl)c4)cc2CC3)c1`, for which the survival was 97% (inactive). As for `COc1ccc(S(=O)(=O)Nc2ccc3c(c2)N(C(C)=O)CCC3)cc1F`, the survival is 85% (inactive). As for `Cc1ccc2oc(=O)n(CCCOc3ccc(Cl)cc3)c2c1`, the survival is -3% (active). In the case of `CCOc1ccccc1NC(=O)Cn1ccn(-c2ccccc2)c(=O)c1=O`, the survival was 49% (inactive). As for `Cc1ccccc1CSc1cn(CC(=O)N2CCCCC2)c2ccccc12`, the survival was 71% (active). As to `O=C(Nc1ccc2oc(-c3cccnc3)nc2c1)c1ccc(-c2ccc(OC(F)(F)F)cc2)o1`, the survival is 79% (inactive). For the compound `O=S(=O)(NCCc1nnc2ccc(SCc3ccc(Cl)cc3Cl)nn12)c1ccccc1`, the survival was 37% (active). In the case of `CCOC(=O)c1c(S(=O)(=O)N2CCCC(C(=O)Nc3cccc(C#N)c3)C2)c(C)n(C)c1C` (stereo unspecified), the survival is 67% (inactive). As for `CCCOc1ccc(C2c3c(oc4ccccc4c3=O)C(=O)N2c2nnc(C(C)C)s2)cc1` (stereo unspecified), the figure is 58% (active); as for `COc1ccc(Nc2ncc(C(=O)Nc3ccc(F)cc3F)c3ccccc23)cc1`, 35% (active); as for `CCS(=O)(=O)c1cccc(C(=O)Nc2ccc(-c3nc4ccccc4s3)c(O)c2)c1`, 85% (inactive). Then `O=C(CCSCCc1ccccn1)Nc1ccc(Cl)cc1`, with 47% (active). Turning to `Cc1cc(N2CCC(C)CC2)nc2ccc(NC(=O)/C=C/c3cccc(Cl)c3)cc12`, the survival was 53% (active).

Regarding `CCOc1ccc(C(CC(=O)Nc2ccc(C(=O)OC)cc2)N2Cc3ccccc3C2=O)cc1OC` (stereo unspecified), the survival was 73% (inactive). Then `COc1ccccc1N1CCN(C(=O)c2ccco2)CC1`, with 104% (inactive); and `CCc1ccc(NC(=O)CSc2nc(C)cc(COC)c2C#N)cc1`, with 84% (inactive); and `COc1cccc(Cn2nnc3c(=O)[nH]c(C4CCCN(C(=O)c5ccc(C)cc5)C4)nc32)c1` (stereo unspecified), with 90% (inactive). In the case of `Cc1nn2c(-c3ccco3)ccnc2c1-c1ccc(F)cc1`, the survival was 90% (inactive). As for `CCc1nn(Cc2cc(C)ccc2C)c(=O)c2cc3cc(C)ccc3n12`, the figure is 95% (inactive). In the case of `Cc1cnn(Cc2ccccc2)c1N`, the survival was 98% (inactive). As for `CCN1CCOC(=O)C1CC(=O)Nc1ccc(Br)cc1` (stereo unspecified), the survival is 44% (active). With `O=C(Cn1c(=O)n(-c2ccc(Cl)cc2)c(=O)c2c3c(sc21)CCCCC3)Nc1cccc(Cl)c1`, the survival was 84% (inactive). As for `O=C1CCC(=O)N1CC(=O)N1CCCc2ccccc21`, the figure is 85% (inactive). As for `Cc1cc(C)cc(OCC(=O)Nc2nc3c(s2)CC(C(C)(C)C)CC3)c1` (stereo unspecified), the survival was 107% (inactive). With `CCc1ccccc1NC(=O)C1CCN(S(=O)(=O)c2ccccc2)CC1`, the survival was 56% (inactive). Turning to `O=C(c1ccc2c(c1)N(Cc1ccc(Cl)cc1)C(=O)c1ccccc1S2(=O)=O)N1CCc2ccccc21`, the survival is 120% (inactive). Turning to `COc1ccccc1C(=O)NCC(c1ccc(N(C)C)cc1)N1CCc2ccccc21` (stereo unspecified), the survival is 46% (active).

For `Cc1ccc(CCNC(=O)c2ccc(NC(=O)N3CC(C)Sc4ccccc43)cc2)cc1` (stereo unspecified), the survival was 73% (inactive). Then `COc1ccc(OC)c(NC(=O)CCNS(=O)(=O)c2cccc3nsnc23)c1`, with 49% (inactive). Regarding `CSc1nc(-c2ccc(Cl)cc2)nn1C(C)=O`, the survival was 57% (inactive).

In the case of `CCN(C(=O)c1cnc(N2CCOCC2)c2ccccc12)c1cc(C)ccc1C`, the survival is 94% (inactive). In the case of `COc1cc(CN2CCc3nc(Nc4ccc5c(c4)OCCO5)ncc3C2)cc(OC)c1OC`, the survival was 91% (inactive). Take `CCCCN(C(=O)c1cccc(S(=O)(=O)N2CCCCC2)c1)C1CCS(=O)(=O)C1` (stereo unspecified): the survival is 117% (inactive).

On to `CC(O)Cc1nsc(NC(=O)c2cccs2)n1` (stereo unspecified), for which the survival is 81% (inactive).

Regarding `CC(C)(C)OC(=O)N1CCC(c2c(C(=O)Nc3cccc(C(F)(F)F)c3)cnn2-c2ccc(F)cc2F)CC1`, the survival was 61% (inactive).

Take `CCOC(=O)c1cc(S(=O)(=O)N2CCN(c3ccc(OC)cc3)CC2)[nH]n1`: the survival was 128% (inactive).

Consider `CCCCSc1nnc2c(n1)OC(C)N(C(C)=O)c1ccccc1-2` (stereo unspecified), for which the survival was 154% (inactive). As for `O=C(Nc1nc2n(n1)C(c1ccc(F)cc1)C=C(c1ccccc1)N2)c1ccc(Cl)cc1` (stereo unspecified), the figure is 48% (inactive); as for `Cc1ccc(Cl)cc1-n1ncc2c(N3CCC(C)CC3)ncnc21`, 128% (inactive); as for `CC(Sc1nc(NC(C)(C)C)nc(N(C)C)n1)C(=O)Nc1ccccc1` (stereo unspecified), 68% (inactive). For the compound `CC1CCCCN1C(=O)C1COc2ccccc2O1` (stereo unspecified), the survival is 65% (inactive).

On to `O=C1CCSc2ccc(S(=O)(=O)Nc3cccc(C(F)(F)F)c3)cc2N1`, for which the survival was -2% (active).

With `O=C(C1CCCN(S(=O)(=O)c2cccc3nsnc23)C1)N1CCN(c2ccccc2Cl)CC1` (stereo unspecified), the survival is 107% (inactive). As for `COc1cccc(-n2cc(C(=O)NCc3ccc(C)cc3)c3ccccc3c2=O)c1`, the figure is 81% (inactive).

As to `Cc1cccc(/C=C(\C#N)c2nc3ccccc3c(=O)[nH]2)c1`, the survival is 91% (inactive).

Take `CCOc1cccc(NC(=O)CSc2ncc(-c3ccccc3)[nH]2)c1`: the survival is 49% (inactive).

Regarding `Cc1ccccc1OCCCCn1nnc2sc3c(c2c1=O)CCC(C)C3` (stereo unspecified), the survival was 65% (inactive).

Regarding `N#C/C(=C\c1ccc[nH]1)C(=O)N1CCc2ccccc2C1`, the survival was 72% (inactive).

`CCc1noc(-c2ccc(N(C)Cc3ccc(OC)cc3)c([N+](=O)[O-])c2)n1`: the survival is 75% (inactive).

Take `CCOc1ccc(NC(=O)Cn2cc(C(=O)c3ccc(CC)cc3)c(=O)c3cc4c(cc32)OCO4)cc1`: the survival was 86% (inactive).

As to `COc1ccc(-c2[nH]c(-c3ccccc3)nc2SCC(=O)Nc2ccc3c(c2)OCO3)cc1`, the survival is 51% (inactive). With `Cc1cccc(CCNC(=O)c2cc3c(s2)-c2c(C)cccc2OC3)c1`, the survival is 83% (inactive). Turning to `CCC(=O)N1CCCc2cc(S(=O)(=O)N3CCC(C(=O)NC4CCC(C)CC4)CC3)ccc21` (stereo unspecified), the survival was 123% (inactive). For the compound `COc1ccc2cc(C(=O)NCc3ccc4c(c3)CCN4C(=O)c3ccc(F)cc3)[nH]c2c1`, the survival is 86% (inactive). As for `CCn1c(CNC(=O)C23CC4CC(CC(C4)C2)C3)nnc1SCC(=O)Nc1ccc(F)cc1`, the figure is 71% (inactive); as for `Cc1ccnc(NC(c2ccccc2F)c2ccc3cccnc3c2O)c1` (stereo unspecified), -1% (active); as for `CCOc1cc(C(=O)OCc2cc(=O)n3nc(C4CC4)sc3n2)cc(OCC)c1OCC`, 79% (inactive). Then `Cc1ccc2c(c1)c1c3n2CCN(C(=O)Cn2c(-c4ccccc4)noc2=O)C3CCC1` (stereo unspecified), with 90% (inactive); and `COc1ccc(Cn2c(SCc3ccc(C(=O)NCc4ccc(C)cc4)cc3)nc3cccnc32)cc1`, with 58% (inactive).

Regarding `CCC(C)(C)N1CC(=O)N(Cc2ccccc2)C(c2ccc(OC)cc2)C1=O` (stereo unspecified), the survival is 78% (inactive). Take `COc1ccc(OC)c2sc(N(Cc3cccnc3)C(=O)c3ccc(C(C)=O)cc3)nc12`: the survival is 120% (inactive). On to `O=C(NCCc1ccccc1)c1cc(-c2cccc(Cl)c2)on1`, for which the survival is 76% (inactive). Regarding `O=C(c1ccc2c(c1)N(Cc1cccc(F)c1)C(=O)c1ccccc1S2)N1CCCC1`, the survival is 88% (inactive).

Consider `Cc1ccc(NC2OC(=O)c3ccccc32)cc1` (stereo unspecified), for which the survival was 31% (active). As to `COc1ccc2c(C)cc(SCC(=O)Nc3nsc(-c4ccc(C(C)(C)C)cc4)n3)nc2c1`, the survival was 56% (inactive). In the case of `Cc1ccc(Cc2nc3ccccc3nc2SCC(=O)NCCC(C)C)cc1`, the survival is 112% (inactive). `CCc1cccc(CC)c1NS(=O)(=O)c1ccc2c(c1)CCN2C(=O)C1CC1`: the survival is 90% (inactive).

In the case of `Cc1ccc(NC(=O)c2cc(-c3cccs3)nc3ccccc23)c(C)c1`, the survival was 57% (active).

In the case of `COc1cc(OC)c(NC(c2nnc(-c3ccccc3)o2)c2ccc(F)cc2Cl)cc1Cl` (stereo unspecified), the survival was 61% (inactive). Consider `CCc1ccc(C(=O)Nc2cccc(-c3nc4cc(C(C)C)ccc4o3)c2)cc1`, for which the survival was 41% (active). `CCOC(=O)c1c(C)[nH]c(C)c1S(=O)(=O)N1CCCC(C(=O)NCc2cccc(OC)c2)C1` (stereo unspecified): the survival was 78% (inactive).

For the compound `Cc1ccc(Cl)cc1NC(=O)Cn1cc2c(n1)CCCCC2`, the survival was 68% (inactive).
